# SMN2 splice up: SMN2 splice variant enhancement; HEK293 SMN2-luciferase splicing reporter, luminescence, 30-36 h; Potency, µM (doses to about 46.1 µM), without a hit: top-dose activity change, positive = activation, most hits filed as activators; 210,000 tested, 2.8% active; note: % of control where 0% means no effect; nearly all actives have a fitted effect of over 55% in size
#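 HEK293 cells carry an SMN2 minigene-luciferase reporter in which exon 7 inclusion puts luciferase in frame. Cells were seeded at 2000 cells/well, attached for 10-12 hours, then exposed to compounds for 30-36 hours at 37C before ONE-Glo luminescence.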
# FLuc counter: counter-screen for miR-21 project: firefly luciferase inhibitors or activators. P08659. purified FLuc, Km substrates, luminescence inhibition. Potency, µM (doses to about 57.5 µM), inactives show at the top dose activity change, negative = inhibition, usual class: inhibitors. 360,000 tested, 6.9% active. AID 588342;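 note: plate controls were vehicle for no effect and reference inhibitor for full effect; nearly all actives have a fitted effect of over 55% in size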
# Target sequence (P08659 whole entry, looked up): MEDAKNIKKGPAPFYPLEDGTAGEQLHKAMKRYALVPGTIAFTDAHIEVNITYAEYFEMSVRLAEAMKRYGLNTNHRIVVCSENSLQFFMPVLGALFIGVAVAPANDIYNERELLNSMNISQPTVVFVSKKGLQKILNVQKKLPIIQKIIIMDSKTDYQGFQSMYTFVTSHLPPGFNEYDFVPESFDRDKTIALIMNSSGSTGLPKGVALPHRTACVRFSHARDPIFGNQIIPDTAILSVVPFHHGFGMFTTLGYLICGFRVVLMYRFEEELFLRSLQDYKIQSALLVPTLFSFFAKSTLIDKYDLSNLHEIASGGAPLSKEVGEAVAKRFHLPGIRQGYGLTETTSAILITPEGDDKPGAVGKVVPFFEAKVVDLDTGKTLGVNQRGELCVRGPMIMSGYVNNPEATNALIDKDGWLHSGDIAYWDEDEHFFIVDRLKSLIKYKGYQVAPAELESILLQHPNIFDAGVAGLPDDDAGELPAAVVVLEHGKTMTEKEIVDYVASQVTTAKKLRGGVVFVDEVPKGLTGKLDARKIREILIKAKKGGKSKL
#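 Biochemical qHTS of compounds, final roughly 60 µM downward over six points, against 10 nM purified firefly luciferase using Km concentrations of substrates (10 uM D-luciferin, 10 uM ATP) in Tris acetate pH 7.5 buffer; luminescence output.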
# Rab9 prom act: Rab9 promoter activation. AID 485297. Potency, µM (doses to about 9.22 µM), for inactives: at the highest dose activation, negative = inhibition, actives largely listed as activators. 320,000 tested, 2.8% active. Huh7 Rab9 promoter-luciferase reporter, luminescence, 24 h; note: % of control where 0% means no effect; nearly all actives have a fitted effect of over 60% in size
#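 Measured in stably transfected Huh7 cells bearing a Rab9 promoter–luciferase construct: 24 h compound treatment at 37 °C, followed by luminescence detection.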
# NPC1 promoter act: activates the NPC1 promoter; Huh7 NPC1 promoter luciferase reporter, 24 h; Potency, µM (highest dose often 9.22 µM), for inactives: at the top dose activation, hits mostly activators; 320,000 tested, 2.4% active; note: % of control where 0% means no effect; nearly all actives have a fitted effect of over 60% in size
#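 Readout is luciferase luminescence, reflecting NPC1 promoter activation in stably transfected Huh7 cells after 24 h compound exposure at 37 °C in reduced-serum medium with 10% FBS.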
# ELG1 genotox: inducers of genotoxicity in HEK293T ELG1-luciferase cells. HEK293T ELG1-luciferase reporter, luminescence, 16 h. Potency, µM (highest dose often 46 µM), inactives show at the highest dose activity change, positive = activation, actives largely listed as activators. 330,000 tested, 1.3% active; note: % of control where 0% means no effect; nearly all actives have a fitted effect of over 60% in size
#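 Cells (2,000/well) expressing the ELG1-luciferase fusion are dosed by pin tool and kept 16 hr at 37 °C, 5% CO2. Signal comes from ONE-Glo luciferase reagent after 30 min at room temperature.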
# Active calls of the source: *; ? = inconclusive; nt = no result given; [ ] = remark or other dose. A selection: hits, their analogues and other compounds. The true share with any hit is near 7.4%. Calls come from the whole dose curve; as a rule, active = well fitted curve in the direction sought with a large enough effect; inconclusive = small, poorly fitted or top-dose-only effect, or another doubt; inactive = no such curve, though single readings can be large; an effect the other way counts as inactive or inconclusive. Potency is the fitted concentration of half-maximal effect.
SMILES,SMN2 splice up,FLuc counter,Rab9 prom act,NPC1 promoter act,ELG1 genotox
COCCNC(=O)COc1ccc(OCCNC[C@H](O)COc2ccccc2)cc1,-4%,nt,nt,nt,nt
O=S(=O)(Nc1cccc(-c2ccc(N3CCCC3)nn2)c1)c1cc(F)ccc1F,nt,6µM*,nt,nt,nt
N#CCCn1c(=O)c(-c2ccccc2)nc2cnc(N3CCNCC3)nc21,-14%,nt,nt,nt,nt
CC(=O)Oc1ccc2c(=O)c(/C=N/c3cc(=O)[nH]c(=S)[nH]3)coc2c1,nt,3%,0%,2%,1%
CCOC(=O)NC(=O)CSc1nc(C)cc(C)c1C#N,112%,?,1.6µM*,2.5µM*,5.8µM*
Cc1ccccc1C1C(=O)c2ccccc2C1=O,nt,-1%,7%,-5%,-5%
C=CCOC(=O)C1=C(C)NC(=O)NC1c1ccc2c(c1)OCO2 (configuration not stated),nt,5%,-5%,-2%,2%
COc1cc(C(=O)Nc2nc3ccc(S(=O)(=O)N4CCOCC4)cc3s2)cc(OC)c1OC,-12%,-1%,-6%,-1%,-4%
CCCc1cc(=O)[nH]c(Nc2cc(Cl)ccc2OC)n1,-4%,-3%,nt,nt,nt
COc1ccccc1-c1noc(-c2cc(OC)c(OC)c(OC)c2)n1,17%,-20%,-6%,0%,0%
COc1ccc(C(=O)Nc2ccc3nc4c(c(Nc5ccccc5OC)c3c2)CCCC4)c(OC)c1,16%,0%,nt,nt,nt
CC(C)(C)C1CCc2onc(C(=O)Nc3cnn(Cc4ccc(F)cc4)c3)c2C1 (configuration not stated),0%,1%,-6%,-4%,13%
CCOc1ccccc1NC(=O)c1cn(C2CCCCC2)c(=O)c2c1c1ccccc1n2C,0%,-6%,nt,nt,nt
CCCCN(C)S(=O)(=O)c1cc2c3c(c1)CCC(=O)N3CCC2,nt,1%,4%,-3%,0%
Cc1cc(C)c2oc(-c3ccc(Cl)c(NC(=O)c4cccs4)c3)nc2c1,8%,4.3µM*,nt,nt,nt
CCn1cnc2cc(NCc3cccc(OC)c3O)ccc21,12%,12µM*,-1%,0%,18µM*
Cc1ccc(CNc2nc3ccccc3s2)s1,1.3µM*,0.34µM*,0.35µM*,0.35µM*,?
COc1ccc2nc(NC3=NCCC3)sc2c1,?,12µM*,3.2µM*,3.5µM*,?
C/C=C\C=C/C(=O)Nc1cccc(C2=NOC3(C2)C[C@@H](C(N)=O)N(C(=O)CCCCC)C3)c1 (some centres not stated),nt,13µM*,-5%,-39%,2%
Cc1cccc(NC(=O)C2C3C=CC(C4CC34)C2C(=O)O)c1 (configuration not stated),-29%,17µM*,0%,-1%,6%
Cc1ccc(S(=O)(=O)N2CCC(C(=O)Nc3ccc(N4CCOCC4)cc3)CC2)cc1C,nt,3%,-7%,-2%,0%
CCOc1ccc(/C=C/C(=O)NCc2ccccc2)cc1,6%,15µM*,-2%,2%,8%
CC(C)NC(=O)CCc1nnc(Cc2cccc(C(F)(F)F)c2)o1,nt,15µM*,?,?,?
COc1ccc(OCc2nnc(SCC(=O)Nc3cccc(Cl)c3)o2)cc1,nt,19µM*,0%,-2%,0%
COc1ccc(C(=O)N=c2sc3cc(Cl)ccc3n2C)cc1,1%,-13%,nt,nt,nt
SMILES,SMN2 splice up,FLuc counter,Rab9 prom act,NPC1 promoter act,ELG1 genotox
Cc1ccc(OCC(=O)NC(=S)Nc2cccc(C)n2)cc1,3%,0%,-4%,-1%,2%
CN(C)c1ccc(NC(=O)c2cnsn2)cc1,nt,3µM*,?,?,?
O=C(Nc1ccc(Cl)cc1)C1CCN(S(=O)(=O)c2ccc(Br)s2)CC1,-61%,-2%,nt,nt,nt
Cc1cc(C)n(-c2ccc(C(=O)Nc3ccc4c(c3)OCCO4)cc2)n1,17%,8.5µM*,?,?,?
CN(C(=O)CSc1nncn2c1cc1occc12)c1ccccc1,nt,-7%,nt,nt,nt
Cc1ccc(C(=O)Nc2nc3ccccc3s2)s1,-14%,0.54µM*,0.4µM*,0.63µM*,?
COc1ccc(C2CC(=O)N(CC(=O)Nc3ccc(C(F)(F)F)cc3)c3ccccc3S2)cc1 (configuration not stated),-13%,11µM*,nt,nt,nt
NC(=O)c1ccc(NC(=O)CSc2nnc(-c3ccc4c(c3)OCO4)o2)cc1,nt,-2%,20%,11%,6%
O=C(Nc1ccccc1)c1ccc2c(c1)OCCO2,18µM*,4.3µM*,1.6µM*,0.71µM*,?
